Screening data from PubChem BioAssay.
This is a sample that favours compounds with a hit; in the whole collection about 3.5% have one here.
Mcl1 Noxa PPI – disrupts binding of human Mcl-1 to Noxa peptide; Q07820; AID 1022; 220,000 tested, 1.5% active; inhibition, % at 21.7 µM; TR-FRET Mcl-1/Noxa peptide binding, 2 h;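 active = compounds that cut the protein-peptide binding signal by more than 50% relative to plate controls in a single-dose test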;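 also: His-tagged Mcl-1 with rhodamine Noxa BH3 peptide and terbium anti-His antibody; 0% = Mcl-1 plus Noxa peptide wells and 100% = peptide-only wells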
Mcl1 Bid PPI – disrupts binding of human Mcl-1 to Bid peptide. Q07820. 220,000 tested, 0.97% active. inhibition, % at 21.7 µM. TR-FRET Mcl-1/Bid-Dy647 peptide binding, 1536-well. AID 1021;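 active = compounds that cut the binding signal by more than half at the single screening dose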;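 also: His-tagged Mcl-1 with europium anti-His antibody binding Bid BH3 peptide; 0% = Mcl-1 plus peptide wells and 100% = peptide-only wells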
Hck Nef HTS – blocks Nef-activated human Hck kinase; inhibition, % at 20 µM; P08631; Recombinant Hck-YEEI plus Nef, Z-Lyte FRET kinase assay; 220,000 tested, 0.68% active; AID 463187;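 active = Hck-Nef kinase inhibition above about 50%, limit read from the data; inactive = inhibition below that limit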;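 also: 0% = DMSO with Hck plus Nef and 100% = Hck alone without Nef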
Target sequence (P08631 whole entry, looked up): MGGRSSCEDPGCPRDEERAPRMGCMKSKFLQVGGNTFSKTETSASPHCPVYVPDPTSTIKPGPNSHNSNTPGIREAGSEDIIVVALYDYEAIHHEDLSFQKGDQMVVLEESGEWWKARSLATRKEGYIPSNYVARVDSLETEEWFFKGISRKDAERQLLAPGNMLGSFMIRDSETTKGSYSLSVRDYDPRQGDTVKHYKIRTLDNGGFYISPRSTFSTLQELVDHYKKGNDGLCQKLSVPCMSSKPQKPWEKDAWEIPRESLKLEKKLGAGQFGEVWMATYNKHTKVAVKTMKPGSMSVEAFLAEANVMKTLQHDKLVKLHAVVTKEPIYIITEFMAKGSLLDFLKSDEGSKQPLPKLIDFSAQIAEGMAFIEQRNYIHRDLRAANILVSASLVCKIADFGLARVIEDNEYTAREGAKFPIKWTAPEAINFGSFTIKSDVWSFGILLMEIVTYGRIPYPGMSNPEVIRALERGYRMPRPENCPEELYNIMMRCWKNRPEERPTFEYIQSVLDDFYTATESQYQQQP
eIF4E-4G inh – eIF4E/eIF4G interaction inhibition in translation initiation; 220,000 tested, 0.37% active; inhibition, % at 21.7 µM; TR-FRET eIF4E-eIF4GI(517-606) binding, 2 h;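 active = inhibition above about 30%, limit read from the data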;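 also: 0% = full FRET control wells and 100% = background wells lacking eIF4GI fragment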
14-3-3 Bad inh – disrupts binding of bovine 14-3-3 zeta to phospho-Bad peptide | inhibition, % at 21.7 µM | 220,000 tested, 0.71% active | P63103 | TR-FRET 14-3-3zeta/Dy647-pBad peptide displacement, 1 h;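 active = inhibition above about 70%, limit read from the data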;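 also: 0% = full 14-3-3 plus peptide FRET controls and 100% = background without 14-3-3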
Mcl-1 Bim block – disrupts Bim peptide binding to human Mcl-1; Q07820; Bead-based flow cytometry, Bim peptide-Mcl-1 binding; inhibition, % at 10 µM; 190,000 tested, 0.1% active; AID 1009; in the data active = inhibition above about 40%;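 also: 0% = no compound tracer wells and 100% = peptide blocker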
* = called active by the depositor.

What do the screens show for `O=C(O)c1ccc(N2C(=O)CCCC2=O)cc1`?
Mcl1 Noxa PPI: 59*; Mcl1 Bid PPI: -28; Hck Nef HTS: 11; eIF4E-4G inh: -1; 14-3-3 Bad inh: 3

How did Cc1cc(Cl)ccc1N=c1ssnc1Cl do in these assays?
Mcl1 Noxa PPI: 25; Mcl1 Bid PPI: -10; Hck Nef HTS: -2; eIF4E-4G inh: 48*; 14-3-3 Bad inh: 40; Mcl-1 Bim block: -1

What do the screens show for `O=C(C1CCCN(Cc2cccc(F)c2)C1)N1CCCCC1` (stereo unspecified)?
Mcl1 Noxa PPI: 5; Mcl1 Bid PPI: 14; Hck Nef HTS: 1; eIF4E-4G inh: -7; 14-3-3 Bad inh: 86*; Mcl-1 Bim block: 2

How did COc1ccc2cc(C)c3nnc(SCC(=O)Nc4nc(-c5ccc(F)cc5)cs4)n3c2c1 do in these assays?
Mcl1 Noxa PPI: -32; Mcl1 Bid PPI: 45; Hck Nef HTS: 38; eIF4E-4G inh: 3; 14-3-3 Bad inh: 86*; Mcl-1 Bim block: -5

What do the screens show for `Cc1cc(NC(=O)Cc2cccs2)no1`?
Mcl1 Noxa PPI: 102*; Mcl1 Bid PPI: 32; Hck Nef HTS: 10; eIF4E-4G inh: 20; 14-3-3 Bad inh: 5; Mcl-1 Bim block: 1

How did CN1CCN(CCCCOc2ccccc2C=O)CC1 do in these assays?
Mcl1 Noxa PPI: 14; Mcl1 Bid PPI: 56*; Hck Nef HTS: 22; eIF4E-4G inh: 6; 14-3-3 Bad inh: 62; Mcl-1 Bim block: -3

What do the screens show for `CCOC(=O)C1CCN(Cc2ccc(F)c(Br)c2)CC1`?
Mcl1 Noxa PPI: 24; Mcl1 Bid PPI: 39; Hck Nef HTS: -1; eIF4E-4G inh: 1; 14-3-3 Bad inh: 23; Mcl-1 Bim block: 6

Results for CC1(C)CC2CC(C)(CN2C(=O)COC(=O)CNC(=O)c2ccc(Cl)c(Cl)c2)C1 (stereo unspecified) ?
Mcl1 Noxa PPI: 6; Mcl1 Bid PPI: 10; Hck Nef HTS: 1; eIF4E-4G inh: 8; 14-3-3 Bad inh: 0; Mcl-1 Bim block: -4

What do the screens show for `Oc1cccc(NC(=S)Nc2ccccc2)c1`?
Mcl1 Noxa PPI: 23; Mcl1 Bid PPI: -75; Hck Nef HTS: 27; eIF4E-4G inh: -9; 14-3-3 Bad inh: 99*

How did CC(C)(C)c1ccc(-c2nnc(SCC(=O)Nc3sc4c(c3C#N)CCCC4)o2)cc1 do in these assays?
Mcl1 Noxa PPI: -10; Mcl1 Bid PPI: -23; Hck Nef HTS: 6; eIF4E-4G inh: -3; 14-3-3 Bad inh: -11; Mcl-1 Bim block: -5

What do the screens show for `CCc1nc(-c2ccccc2)c2ccccn12`?
Mcl1 Noxa PPI: 62*; Mcl1 Bid PPI: 9; Hck Nef HTS: -35; eIF4E-4G inh: 7; 14-3-3 Bad inh: 17; Mcl-1 Bim block: 0

Results for CCN1CCN(c2nc(-c3ccncc3)nc3ccccc23)CC1 ?
Mcl1 Noxa PPI: 51*; Mcl1 Bid PPI: -15; Hck Nef HTS: 0; eIF4E-4G inh: 4; 14-3-3 Bad inh: 10; Mcl-1 Bim block: 5

How did CCOc1ccc(/C=C2\SC(=S)N(C(C(=O)O)c3ccccc3)C2=O)cc1OC (stereo unspecified) do in these assays?
Mcl1 Noxa PPI: 22; Mcl1 Bid PPI: 10; Hck Nef HTS: 28; eIF4E-4G inh: 2; 14-3-3 Bad inh: 6

Results for Cc1ccc(NC(=O)/C(=C\c2ccc3c(c2)OCO3)NC(=O)c2ccco2)cc1 ?
Mcl1 Noxa PPI: 21; Mcl1 Bid PPI: -5; Hck Nef HTS: 0; eIF4E-4G inh: -9; 14-3-3 Bad inh: 7; Mcl-1 Bim block: 0

Results for CCN(CC)S(=O)(=O)c1ccc(NC(=O)COC(=O)CCc2cc(OC)c(OC)c(OC)c2)cc1 ?
Mcl1 Noxa PPI: 22; Mcl1 Bid PPI: 7; Hck Nef HTS: 0; eIF4E-4G inh: -3; 14-3-3 Bad inh: 5; Mcl-1 Bim block: -6

How did S=C1NC[C@H](Cc2ccccc2)N1CCc1cccc2ccccc12 do in these assays?
Mcl1 Noxa PPI: -65; Mcl1 Bid PPI: -119; Hck Nef HTS: 21; eIF4E-4G inh: -5; 14-3-3 Bad inh: -6

How did CN(O)/C=C1\C(=O)Nc2ccccc21 do in these assays?
Mcl1 Noxa PPI: 3; Mcl1 Bid PPI: -103; Hck Nef HTS: -22; eIF4E-4G inh: 1; 14-3-3 Bad inh: -8; Mcl-1 Bim block: 0
